Sampled rows, rich in hits. Any-hit rate of the full collection: about 7.7%.
TbPYK inhibitor – blocks Trypanosoma brucei pyruvate kinase. Q57TT1. TbPYK enzyme, Kinase-Glo Plus ATP luminescence, 45 min. Potency, µM (titrated, usually from 76.8 µM), hits mostly inhibitors. 410,000 compounds, 0.12% hits; further: nearly all actives have a fitted effect of over 50% in size
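Enzyme and substrate buffer are dispensed first and compound is pin-transferred. ADP at 130 uM final then starts the reaction, which runs 45 min at room temperature. Detection reagent is added for 10 min before luminescence is imaged.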
FMDV antiviral – foot and mouth disease virus antiviral activity. 410,000 compounds, 1.2% hits. FMDV antiviral cell-based qHTS. Potency, µM (doses to about 57.9 µM), hits mostly inhibitors; calls by dose curve; tested in HEK293T cells; further: read-out not given here; nearly all actives have a fitted effect of over 45% in size
Giardia FBPA inh – Giardia lamblia aldolase inhibition; A8B2U2; purified Giardia FBPA; Potency, µM (series often up to 59.6 µM), hits mostly inhibitors; 290,000 compounds, 0.71% hits; AID 2451; further: nearly all actives have a fitted effect of over 55% in size
Target sequence (A8B2U2 whole entry, looked up): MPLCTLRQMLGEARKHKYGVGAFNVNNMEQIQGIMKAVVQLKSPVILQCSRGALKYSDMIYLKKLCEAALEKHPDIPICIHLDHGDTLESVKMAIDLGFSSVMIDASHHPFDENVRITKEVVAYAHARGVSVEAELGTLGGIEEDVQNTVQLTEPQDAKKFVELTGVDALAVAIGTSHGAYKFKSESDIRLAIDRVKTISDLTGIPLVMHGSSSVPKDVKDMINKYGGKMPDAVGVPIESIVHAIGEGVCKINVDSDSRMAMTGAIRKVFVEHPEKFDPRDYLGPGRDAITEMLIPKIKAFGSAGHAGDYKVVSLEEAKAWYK
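40 nM FBPA preincubated 10 min at RT with compound (up to 57.5 uM final), then substrate plus GAPDH/TPI/NAD/arsenate coupling and diaphorase/resazurin added. Fluorescence read after 20 min at RT, 525/598 nm.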
HCMV antiviral – blocks human cytomegalovirus replication; HFF cells, HCMV-luciferase reporter, 72 h; hits give low values; activity change, negative = inhibition, % at 57.5 µM; 410,000 compounds, 4.5% hits; in the data active means activity change below about -60%; inconclusive means no clear call, values can overlap the other calls; inactive means above about -39%
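Compounds were evaluated in HFFs infected with an HCMV luciferase reporter virus (MOI 1 PFU/cell). Luciferase in lysates collected 72 h post infection served as the replication measure.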
Sm TGR block – blocks Schistosoma mansoni thioredoxin glutathione reductase. Q962Y6. purified TGR, DTNB reduction, TNB absorbance 405 nm. Potency, µM (titrated, usually from 114 µM), hits mostly inhibitors. 360,000 compounds, 3% hits. AID 485364; further: nearly all actives have a fitted effect of over 60% in size
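TGR 20 nM + NADPH 100 uM (dispensed conc.), cpd preinc 15 min RT; start with NADPH (500 uM addition) then DTNB (15 mM addition). Kinetic TNB absorbance, 405 nm filter. Four-parameter Hill fit across titration.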
RE007 growth inh – less growth of the S. pombe RE007 Vpr strain; S. pombe RE007 Vpr strain, BacTiter-Glo ATP luminescence, 24 h; Potency, µM (top dose mostly 92.2 µM), hits mostly inhibitors; 360,000 compounds, 0.21% hits; AID 651644; active means well fitted falling curve with a large enough effect; inconclusive means small, poorly fitted or top-dose-only effect; inactive means no such curve, though single readings can be large or run the other way; further: nearly all actives have a fitted effect of over 50% in size
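Fission yeast strain RE007, carrying one chromosomally integrated HIV-1 vpr copy, was seeded at OD 0.01 in PMG+AL medium with 23 nL pinned compound. After 24 h at 30 °C and 99% humidity, viability was read by BacTiter-Glo luminescence.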
Numbers stand for hits; – = inactive; ? = inconclusive; · = no result shown; + = active, no number; [ ] = remark or other dose. Unless noted, the call rests on the fitted dose curve; in most records, active means well fitted curve in the direction sought with a large enough effect; inconclusive means small, poorly fitted or top-dose-only effect, or another doubt; inactive means no such curve, though single readings can be large; an effect the other way counts as inactive or inconclusive.

SMILES | TbPYK inhibitor | FMDV antiviral | Giardia FBPA inh | HCMV antiviral | Sm TGR block | RE007 growth inh
CCCCc1c(O)n(-c2ccccc2)[nH]c1=O | · | · | – | · | · | ·
Cc1nn2c(=O)cc(COC(=O)c3ccc(NC(=O)COc4ccc(C)c(C)c4)cc3)nc2s1 | – | 11µM | · | – | – | ·
COc1cccc(C(=O)Nc2cccc(C(=O)N3CCOCC3)c2)c1 | – | – | – | -66.4 | – | –
O=C(O)c1ccc(S(=O)(=O)c2ccc([N+](=O)[O-])cc2[N+](=O)[O-])cc1 | – | – | – | – | 0.1µM | –
O=C(/C=C/c1ccco1)NC(=S)Nc1cccc([N+](=O)[O-])c1 | – | – | – | – | 45µM | –
Cc1ccc(C2c3c(oc4ccccc4c3=O)C(=O)N2CCCN2CCOCC2)o1 (stereo not given) | – | – | – | – | ? | –
CCC(=O)Nc1ccc(C(=O)OCc2ccccc2)cc1 | – | – | – | – | – | –
Cc1ccc(-c2ccc(C(=O)NCc3ccc(Cl)cc3)o2)c2ccccc12 | – | – | – | – | 14.1µM | –
CN(C)CCNC(=O)c1coc(=O)c(Br)c1 | – | – | – | – | – | –
O=C(OC[C@@H]1O[C@@](O)(COC(=O)c2cccnc2)[C@H](OC(=O)c2cccnc2)[C@H]1OC(=O)c1cccnc1)c1cccnc1 | – | · | – | · | · | ·
O=C(N/N=C/c1ccc(O)c(O)c1)N/N=C/c1ccc(O)c(O)c1 | – | – | – | – | ? | –
CN1OC[C@@H]2CN(CC3CCCCC3)[C@H](c3ccc(-c4ccc(C#N)cc4)cc3)C[C@@H]21 | · | · | · | – | · | ·
O=C1C(Cl)=C(N2CCN(c3ccccc3[N+](=O)[O-])CC2)C(=O)c2ccccc21 | – | ? | ? | ? | 1.6µM | –
COc1ccc(-c2nc3cnc(N4CCNCC4)nc3n(-c3ccccc3)c2=O)cc1 | – | – | – | · | · | ·
Cc1ccc(NC(=O)CN2C(=O)c3ccccc3Sc3ccc(C(=O)N4CCOCC4)cc32)cc1F | – | – | · | – | – | ·
Cc1cc(NN=Cc2ccccn2)nc2c(C)cccc12 | · | · | · | – | · | ·
CC(C)C[C@@H](CC(=O)N[C@@H](CCCN)CC(=O)N[C@@H]1CCCC[C@H]1C(=O)N[C@H](CC(=O)N[C@@H](CCC(=O)O)CC(=O)O)CC(C)C)NC(=O)[C@@H]1CCCC[C@H]1N | · | · | – | · | · | ·
CCN1/C(=C/C=C/C2=[N+](CC)c3ccccc3C2(C)C)C(C)(C)c2ccccc21 | ? | 3.5µM | · | -99 | · | ?
COC(=O)C(Cc1ccc(O)cc1)NS(=O)(=O)Cc1ccccc1 (stereo not given) | · | · | · | – | · | ·
O=C1NC(=Nc2ccccc2)S/C1=C\C=C\c1ccco1 | – | – | ? | – | 11µM | –
Cn1cnc(S(=O)(=O)N2CCCC(C(=O)NCc3ccc(F)cc3)C2)c1 (stereo not given) | – | – | · | – | – | ·
Cn1cnc([N+](=O)[O-])c1S(=O)(=O)Nc1ccccc1 | – | 22µM | · | – | · | –
CC(C)(C)N(NC(=O)c1ccccc1)C(=O)c1ccc(C(=O)N(NC(=O)c2ccccc2)C(C)(C)C)cc1 | – | – | – | -60.0 | – | –
COc1ccc(C)cc1NC(=O)N(C(C)C)C1CCN(C(C)=O)CC1 | – | – | · | – | – | ·
O=c1cc(CSc2ccc(Cl)cc2)[nH]c2[nH]n(-c3ccccc3)c(=O)c12 | – | – | – | – | 45µM | –
SMILES | TbPYK inhibitor | FMDV antiviral | Giardia FBPA inh | HCMV antiviral | Sm TGR block | RE007 growth inh
N#Cc1ccc2c(c1)C[C@]1(c3ccsc3)Oc3c(c(=O)oc4ccccc34)C2O1 | · | · | –[12.9 µM] | · | 7.08µM | ·
COc1ccc(S(=O)(=O)c2nnn(-c3cc(Cl)c(OC)cc3OC)c2C)cc1 | – | – | · | – | – | ·
O=C(Nc1ccc(S(=O)(=O)N2CCCCC2c2cccnc2)cc1)c1ccc(F)cc1 (stereo not given) | – | ? | · | – | – | ·
COc1ccc(-c2cc(C(=O)NCCc3ccc(OC)c(OC)c3)c3c(-c4ccc(F)cc4)[nH]nc3n2)cc1 | – | – | · | – | – | ·
Cc1ccc(SC(C)C(=O)O/N=C(\N)c2ccncc2)cc1 (stereo not given) | – | ? | · | – | 40µM | –
O=C(N[C@@H](Cc1cccnc1)C(=O)N1CCC[C@H]1C(=O)NCCc1ccccc1Cl)c1cccs1 | · | · | · | – | · | ·
CN1CCC(=O)N(C(CSc2ccc(Br)cc2)Cc2ccccc2)CC1 (stereo not given) | · | · | – | · | · | ·
Cc1ccc2nc(-c3ccc(N4C(=O)CC(N5CCN(CCO)CC5)C4=O)cc3)sc2c1 (stereo not given) | – | – | – | – | – | 32µM
O=C(Nc1ccc(Cc2ccncc2)cc1)c1ccc(Cl)c([N+](=O)[O-])c1 | – | 28µM | ? | – | – | –
Cc1nc(N2CCN(C(=O)c3ccco3)CC2)c2c3c(sc2n1)CCCC3 | – | · | – | – | 45µM | –
O=C(OCc1ccccc1)c1ccc(NCc2cc(O)ccc2O)cc1 | – | 10µM | · | -86.8 | · | ?
CCCc1nnc(NC(=O)CCC(=O)N2CCN(Cc3ccc(OC)c(F)c3)CC2)s1 | – | ? | – | -76 | – | –
CCc1ccccc1NC(=O)Nc1c[nH]c(=O)[nH]c1=O | – | – | · | – | – | ·
Cc1cn2c(=O)cc(COC(=O)c3cccc(NC(=O)C(C)Oc4ccccc4)c3)nc2s1 (stereo not given) | – | – | · | -64.4 | – | ·
CC(=O)CC1OC(=O)C(Br)=C1NCc1ccccc1 (stereo not given) | – | · | – | ? | 3.55µM | ?
CC(C)(C)c1nc(S(=O)(=O)c2ccc(Cl)cc2)c(N2CCOCC2)o1 | – | – | – | – | 8.91µM | –
COc1cccc(NC(=O)c2sc3nc(C)c(C(=O)Nc4ccc(C)cc4C)c(-c4ccco4)c3c2N)c1 | – | – | · | – | – | ·
CC(=O)N(Cc1ccccc1)c1nccs1 | · | · | · | – | · | ·
CCOC(=O)C1=CCN(S(=O)(=O)c2ccccc2Cl)C1c1ccc(Cl)cc1 (stereo not given) | · | · | · | – | · | ·
O=C(CCCCCn1c(=O)[nH]c2ccccc2c1=O)N1CCN(c2ccc(Cl)cc2)CC1 | – | – | · | – | – | ·
COc1ccc(/C=C/C(=O)Nc2ccc(Cl)c(Cl)c2)cc1 | – | – | · | – | – | ·
CCOC(=O)C1=C(C)N(c2ccc(C)c(C)c2)C(=O)/C1=C\c1ccco1 | – | – | – | – | – | –
Cc1cc(C)cc(NC(=O)c2c(C)oc3nc(C)nc(N4CCCC4)c23)c1 | – | – | · | ? | – | ·
CC(C)OC(=O)CC(=O)CSc1nc(-c2ccc(F)cc2)cc(-c2ccccc2)c1C#N | – | – | – | -62.0 | – | –
CN1C(=O)/C(=C/c2ccc(N3CCCCCC3)o2)C(=O)NC1=S | – | – | – | – | 40µM | –
Cc1cc(Cl)c(C)c(S(=O)(=O)N2CCN(CC(=O)N3CCOCC3)CC2)c1Cl | – | – | · | + | – | –
O=C(Cc1nc2ccccc2[nH]1)N/N=C/c1ccccc1 | – | – | – | – | – | –
